IDE exosite FP = displaces the probe from the exo-site of human IDE | AID 1259349 | z-score at 20 µM | actives 6.3% (n = 17,000) | P14735 | purified IDE, FL-6b probe fluorescence polarization; stronger effect = lower value;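 active = z-score of -3 or lower, meaning strong loss of probe binding signal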;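 also: His-tagged human IDE residues 42-1019 made in E. coli with 30 nM FL-6b probe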
Target sequence (P14735 42-1019 limits assumed): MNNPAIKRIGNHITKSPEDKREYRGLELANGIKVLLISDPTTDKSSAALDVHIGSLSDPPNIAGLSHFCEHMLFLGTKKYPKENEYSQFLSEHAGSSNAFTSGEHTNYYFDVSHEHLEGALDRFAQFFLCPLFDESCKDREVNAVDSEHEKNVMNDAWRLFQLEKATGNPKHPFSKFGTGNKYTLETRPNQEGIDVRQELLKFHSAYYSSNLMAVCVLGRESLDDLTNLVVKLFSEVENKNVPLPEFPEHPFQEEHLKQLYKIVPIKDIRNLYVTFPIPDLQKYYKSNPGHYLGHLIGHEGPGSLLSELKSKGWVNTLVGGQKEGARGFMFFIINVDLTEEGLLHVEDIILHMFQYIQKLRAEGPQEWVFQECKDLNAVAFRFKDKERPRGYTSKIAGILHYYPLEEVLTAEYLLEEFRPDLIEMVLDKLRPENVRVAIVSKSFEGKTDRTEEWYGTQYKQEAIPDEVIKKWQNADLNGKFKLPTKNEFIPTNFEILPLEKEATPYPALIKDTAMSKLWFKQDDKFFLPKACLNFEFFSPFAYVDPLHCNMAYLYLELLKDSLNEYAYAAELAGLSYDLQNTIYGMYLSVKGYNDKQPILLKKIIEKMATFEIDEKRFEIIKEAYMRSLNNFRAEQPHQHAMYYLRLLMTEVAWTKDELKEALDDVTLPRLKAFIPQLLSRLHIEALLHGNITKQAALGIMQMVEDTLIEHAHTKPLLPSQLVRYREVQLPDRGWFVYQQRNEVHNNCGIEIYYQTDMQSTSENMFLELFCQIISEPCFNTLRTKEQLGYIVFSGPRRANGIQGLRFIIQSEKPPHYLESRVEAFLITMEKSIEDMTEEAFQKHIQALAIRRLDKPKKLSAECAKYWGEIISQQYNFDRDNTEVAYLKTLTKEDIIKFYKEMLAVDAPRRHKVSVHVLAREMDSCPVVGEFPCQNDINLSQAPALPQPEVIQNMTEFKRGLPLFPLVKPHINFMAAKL
The depositor's hits bear a star; ! = not confirmed by another sample. The full list was thinned out, with hits kept by preference.

SMILES	IDE exosite FP
CN1CCN(C(=O)C[C@@H]2C[C@H]3c4cc(NS(C)(=O)=O)ccc4O[C@H]3[C@H](CO)O2)CC1	0.783
O=C(c1cccc(F)c1)N1CC(=O)N2[C@@H](CO)[C@@H](c3ccc(-c4ccccc4F)cc3)[C@@H]2C1	-1.15
OC[C@H]1[C@@H](c2ccc(-c3ccc(F)cc3)cc2)[C@@H]2CN(Cc3ccncc3)CCCCN12	4.67
CCC(=O)N1CC(=O)N2[C@H](CO)[C@H](c3ccc(C#CCc4ccccc4)cc3)[C@H]2C1	-3.56*
CCC(=O)N1CC2(C1)[C@H](c1ccc(-c3cccc(C)c3)cc1)[C@@H](CO)N2S(C)(=O)=O	-0.593
O=C(c1cccnc1)N1CC(=O)N2[C@H](CO)[C@H](c3ccc(-c4cccnc4)cc3)[C@H]2C1	-0.661
CN(C[C@H]1N[C@@H](CO)[C@@H]1c1ccc(-c2cccc(F)c2)cc1)S(C)(=O)=O	5.84
O=C(C1CCOCC1)N1CC(=O)N2[C@@H](CO)[C@@H](c3ccc(-c4ccccc4F)cc3)[C@@H]2C1	-2.37
CC=Cc1ccc2n(c1=O)C[C@@H]1[C@@H](CO)[C@H](C(=O)N[C@@H](C)c3ccccc3)[C@H]2N1Cc1cncnc1 (mixture of isomers)	0.114
COc1ccccc1-c1ccc([C@@H]2[C@@H](CO)N3CCCCN(Cc4ccncc4)C[C@H]23)cc1	-4.25*
Cc1ccccc1-c1ccc([C@@H]2[C@@H](CO)N3C(=O)CN(C(=O)Nc4ccc(F)cc4)C[C@@H]23)cc1	-11.4*
CN1CCCCN2[C@H](CO)[C@H](c3ccc(-c4ccc(F)cc4)cc3)[C@H]2C1	0.404
O=C(O)C[C@@H]1C[C@H]2c3cc(NC(=O)Nc4ccc(C(F)(F)F)cc4)ccc3O[C@H]2[C@H](CO)O1	0.663
OC[C@@H]1[C@@H](c2ccc(-c3cccnc3)cc2)[C@@H]2CN(Cc3ccccn3)CCCCN12	-2.85
N#C[C@H]1[C@@H](c2ccccc2-c2ccccc2F)[C@H](CO)N1C(=O)C1CC1	1.99
C/C=C/c1ccc([C@@H]2[C@@H](CN(C)C(=O)CC)N(S(C)(=O)=O)[C@H]2CO)cc1	4.64
C/C=C/c1ccc([C@@H]2[C@@H](CO)N(C(=O)C3CCC3)C23CN(C(=O)NC(C)C)C3)cc1	1.49
O=S(=O)(c1cccc(F)c1)N1CC[C@@H]2[C@H]1c1cc(C#Cc3ccccc3F)ccc1N[C@@H]2CO	2.5
CCC(=O)N1CC(=O)N2[C@H](CO)[C@@H](c3ccc(C#Cc4cccc(OC)c4)cc3)[C@@H]2C1	-5.16*
C(=C\c1ccc(C2[C@@H]3CN(Cc4cccnc4)C[C@H]2N3)cc1)/c1ccccc1 (stereo partly specified)	-4.83*!
N#C[C@H]1[C@@H](c2ccc(C3=CCCCC3)cc2)[C@@H](CO)N1S(=O)(=O)c1cccc(F)c1	1.59
CO[C@@H]1CC[C@@H]2CCN(C)C(=O)CC3(CCCCC3)CN(C)C(=O)c3cccc(C#N)c3OC[C@@H]1O2	0.531
O=C(NC[C@H]1N[C@H](CO)[C@H]1c1ccccc1)C1CC1	0.175
Cc1cccc(-c2ccc([C@H]3[C@@H](CO)N4CCCCN(S(=O)(=O)c5ccccc5C)C[C@@H]34)cc2)c1	3.6
CCCC#Cc1ccc([C@@H]2[C@@H](CO)N3CCCCN(Cc4cccnc4)C[C@@H]23)cc1	3.06
SMILES	IDE exosite FP
O=C(Nc1ccccc1F)N1CCCCN2[C@H](C1)[C@H](c1ccc(/C=C/c3ccccc3)cc1)[C@@H]2CO	-0.832
N#Cc1cccc(-c2ccc([C@@H]3[C@@H](CO)N4CCCCN(C(=O)Nc5cccc(F)c5)C[C@@H]34)cc2)c1	2.22
Cc1ccccc1-c1ccc([C@H]2[C@@H](CO)N3C(=O)CN(C(=O)c4cccnc4)C[C@H]23)cc1	-17.2*
O=C(c1ccccn1)N1CC(=O)N2[C@@H](CO)[C@@H](c3ccc(C#Cc4ccccc4)cc3)[C@@H]2C1	-19.9*
COc1ccc2c3c(n(C)c2c1)[C@@H](CO)N(C(=O)Nc1ccc(F)cc1)CC31CN(C(=O)CN2CCOCC2)C1	0.0641
CCS(=O)(=O)N1[C@H](CO)[C@@H](c2ccc(C#CCC3CCCC3)cc2)[C@@H]1C#N	-0.391
Cc1cccc(-c2ccc([C@@H]3[C@@H](CO)N4CCCCN(CCC(F)(F)F)C[C@@H]34)cc2)c1	-0.683
N#C[C@H]1[C@@H](c2ccc(C#CCC3CCCC3)cc2)[C@H](CO)N1C(=O)c1ccccn1	4.54
CCCC(=O)Nc1ccc2c(c1)C(=O)N(C)C[C@H](OC)[C@@H](C)CN(C(=O)c1ccccn1)[C@H](C)CO2	2.09
CN(C)CC#Cc1ccc([C@H]2[C@@H](CO)N3C(=O)CN(C(=O)c4ccccc4)C[C@H]23)cc1	3.23
C[C@@H]1CN([C@@H](C)CO)C(=O)CCCn2nncc2CO[C@H]1CN(C)Cc1ccc(C(=O)Nc2ccccc2N)cc1	-0.559
N#C[C@H]1N[C@@H](CO)[C@H]1c1ccc(C2=CCCC2)cc1	2.46
O=C(C1CCC1)N1CC(=O)N2[C@H](CO)[C@H](c3ccc(C#Cc4cccc(F)c4)cc3)[C@H]2C1	-10.3*
OC[C@@H]1[C@@H](c2ccc(-c3ccccc3)cc2)[C@H]2CN(Cc3cncnc3)CCCCN12	2.71
O=C(Nc1ccccc1F)N1CC(=O)N2[C@H](CO)[C@@H](c3ccc(-c4ccc(F)cc4)cc3)[C@@H]2C1	1.09
CCC(=O)N1[C@H](C#N)[C@H](c2ccccc2-c2cccc(C)c2)[C@@H]1CO	0.861
COc1ccc(S(=O)(=O)N2CCCCN3[C@@H](CO)[C@H](c4ccc(C#CC5CC5)cc4)[C@@H]3C2)cc1	3.26
Cc1ccc(-c2ccc([C@@H]3[C@H]4CN(C(=O)c5ccncc5)CC(=O)N4[C@H]3CO)cc2)cc1	-4.38*
N#C[C@H]1[C@H](c2ccc(C#Cc3ccccc3F)cc2)[C@@H](CO)N1C(=O)c1cccnc1	-5.46*
COc1ccc(C#Cc2ccc([C@@H]3[C@@H](CO)N4C(=O)CN(C(=O)C5CCOCC5)C[C@H]34)cc2)cc1	1.63
CN(C)C(=O)c1ccc(-c2ccc([C@@H]3[C@@H](CO)N4CCCCN(Cc5ccncc5)C[C@@H]34)cc2)cc1	2.6
CC(=O)N1[C@H](CO)[C@H](c2ccccc2)[C@H]1CNC(=O)CN1CCOCC1	-1.37
CCC(=O)N1CCCCN2[C@H](C1)[C@H](c1ccc(C#CCOC)cc1)[C@@H]2CO	1.52
COc1ccc2c3c([nH]c2c1)[C@H](CO)N(C(=O)Nc1ccc(F)cc1)CC31CCN(S(=O)(=O)c2cn(C)cn2)CC1	0.708
O=C(Nc1ccc(F)cc1)N1CC(=O)N2[C@H](CO)[C@@H](c3ccc(-c4ccccc4)cc3)[C@@H]2C1	-4.78*
SMILES	IDE exosite FP
CN(C)CC#Cc1ccc([C@@H]2[C@@H](CO)N3C(=O)CN(C(=O)Cc4cccnc4)C[C@H]23)cc1	1.76
OC[C@H]1[C@@H](c2ccc(-c3ccc(F)cc3)cc2)[C@@H]2CN(Cc3cccnc3)CCCCN12	-1.72
Cc1cccc(-c2ccc([C@H]3[C@@H](CO)N4CCCCN(Cc5ccncc5)C[C@H]34)cc2)c1	-5.92*
O=C(c1cnccn1)N1C[C@@H]2N[C@H](C1)C2c1ccc(/C=C/c2ccccc2)cc1 (stereo partly specified)	-4.23*!
O=C(c1ccncc1)N1CC(=O)N2[C@H](CO)[C@@H](c3ccc(/C=C/c4ccccc4)cc3)[C@H]2C1	-1.23
O=C(c1cccc(F)c1)N1CC(=O)N2[C@H](CO)[C@H](c3ccc(-c4ccccc4F)cc3)[C@H]2C1	-4.76*
O=C(c1cccc(F)c1)N1CC(=O)N2[C@H](C1)[C@H](c1ccc(C3=CCCC3)cc1)[C@@H]2CO	0.217

Screens from PubChem BioAssay.
